# Source: PubChem BioAssay (National Center for Advancing Translational Sciences (NCATS))
# In the library only some 10% were active in any assay of this set; here they are far more common.
# NIH3T3 tox: Cytotoxic Profiling in NIH 3T3 Cell Line of Diverse Libraries Using Quantitative High-Throughput Screening | NIH 3T3 viability, CellTiter-Glo ATP luminescence, 48-72 h | Potency, µM (highest dose often 96.7 µM), for inactives: at the top dose activity change, negative = cytotoxicity, most hits filed as inhibitors | 94,000 compounds, 4.3% hits | AID 1345082, 2018; note: % is set by controls: 0 for no effect and ±100 for the full control effect; nearly all actives have a fitted effect of over 55% in size
#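 ATP-dependent luminescence (CellTiter-Glo) served as the viability signal for NIH 3T3 cells treated with compound for 48 or 72 hr at 37 °C.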
# FLuc inh-1: Firefly luciferase inhibition profiling of diverse chemical library using quantitative high-throughput screening | AID 1347043, 2019 | Potency, µM (series often up to 115 µM), most hits filed as inhibitors | 76,000 compounds, 2.5% hits | purified P. pyralis luciferase, luminescence, biochemical; note: % is set by controls: 0 for no effect and ±100 for the full control effect; nearly all actives have a fitted effect of over 65% in size
#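 Cell-free enzyme assay, 10nM P. pyralis luciferase, luciferin and ATP each at 10uM. Inhibition profiled over a 6-point titration, read as luminescence.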
# NPR1 antag: Natriuretic polypeptide receptor (hNpr1) antagonism - Primary qHTS; Potency, µM (highest dose often 46.3 µM), for inactives: at the top dose activity change, negative = inhibition, actives largely listed as inhibitors; Atrial natriuretic peptide receptor 1 (Homo sapiens), P16066; 76,000 compounds, 1.6% hits; HEK293 hNpr1 GloSensor cGMP, ANP-stimulated luminescence; calls by dose curve; note: % is set by controls: 0 for no effect and ±100 for the full control effect; nearly all actives have a fitted effect of over 60% in size
#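 Compound pre-incubated 30 min at room temperature on GloSensor-loaded HEK293 cells stably carrying hNpr1 and the pGS-40F cGMP biosensor. Stimulation uses hNppA at 0.1 nM final; luminescence is taken at baseline and 20 min post-agonist.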
# HEK cytotox: Cytotoxic Profiling in HEK 293 Cell Line of Diverse Libraries Using Quantitative High-Throughput Screening; Potency, µM (highest dose often 115 µM), for inactives: top-dose activity change, negative = cytotoxicity, hits mostly inhibitors; 94,000 compounds, 6.6% hits; HEK 293 viability, ATP luminescence (CellTiter-Glo), 48-72 h; note: % is set by controls: 0 for no effect and ±100 for the full control effect; nearly all actives have a fitted effect of over 60% in size
#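 250 HEK 293 cells/well; compound by pintool; incubated 48 or 72 hr at 37 degree Celsius; CellTiter-Glo added, 10 min RT, luminescence imaged.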
# GPT2 inh: Primary qHTS assay for inhibitors of Glutamate pyruvate transaminase 2 (GPT2); Alanine aminotransferase 2 (Homo sapiens), Q8TD30; Recombinant GPT2, coupled pyruvate oxidase/HRP Amplex Red fluorescence; Potency, µM (series often up to 57.7 µM), for the others: top-dose activity change, negative = inhibition, most hits filed as inhibitors; 100,000 compounds, 0.25% hits; AID 1671188, 2021; note: % is set by controls: 0 for no effect and ±100 for the full control effect; nearly all actives have a fitted effect of over 60% in size
# Target sequence (Q8TD30 whole entry, looked up): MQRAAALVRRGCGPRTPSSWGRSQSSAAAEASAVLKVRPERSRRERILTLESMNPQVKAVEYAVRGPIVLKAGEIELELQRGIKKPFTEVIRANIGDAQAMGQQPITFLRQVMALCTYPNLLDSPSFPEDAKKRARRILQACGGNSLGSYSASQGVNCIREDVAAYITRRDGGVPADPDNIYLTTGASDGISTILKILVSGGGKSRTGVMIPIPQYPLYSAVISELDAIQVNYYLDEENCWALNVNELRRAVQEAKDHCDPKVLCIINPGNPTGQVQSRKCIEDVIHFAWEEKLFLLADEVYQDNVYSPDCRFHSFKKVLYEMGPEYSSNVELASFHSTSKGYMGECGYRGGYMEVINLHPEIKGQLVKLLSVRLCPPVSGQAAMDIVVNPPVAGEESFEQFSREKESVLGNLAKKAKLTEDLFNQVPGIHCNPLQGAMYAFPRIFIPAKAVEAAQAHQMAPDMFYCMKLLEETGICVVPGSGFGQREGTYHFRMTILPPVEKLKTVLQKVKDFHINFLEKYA
#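 Fluorescence of coupled pyruvate oxidase/HRP/Amplex Red system (50uM Amplex, 30 min, dark) reports pyruvate formed by GPT2. Enzyme reaction: 10ng/uL GPT2, 2mM L-alanine, 250uM a-KG, 30 min room temperature, pH 7.5; 50uM AOA control.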
# FLuc SDR -ATP: Firefly luciferase (FLuc-C-HiBiT) SDR gain of signal screen - without ATP. shares compounds with FLuc inh-1. Purified FLuc-C-HiBiT, Nano-Glo HiBiT luminescence, no ATP. Potency, µM (top dose mostly 32.7 µM), for inactives: at the top dose activation (signal gain), actives largely listed as activators. 1,300 compounds, 7.8% hits; note: nearly all actives have a fitted effect of over 55% in size
# FLuc SDR ATP: Firefly luciferase (FLuc-C-HiBiT) SDR gain of signal screen - plus ATP; shares compounds with FLuc inh-1; Potency, µM (series often up to 32.7 µM), without a hit: at the highest dose activation (gain of signal), hits mostly activators; purified FLuc-C-HiBiT + ATP, HiBiT complementation luminescence; 1,300 compounds, 8.7% hits;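 note: signal reports ligand binding via conformational change of the enzyme rather than luciferase catalysis; % of control where 0% means no effect; nearly all actives have a fitted effect of over 55% in size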
# FLuc inh-2: Firefly luciferase (FLuc-C-HiBiT) enzymatic inhibition screen - Functional assay; 1,300 compounds, 42% hits; Potency, µM (series often up to 32.7 µM), without a hit: at the top dose activity change, negative = inhibition, hits mostly inhibitors; purified FLuc-C-HiBiT enzyme, luciferin luminescence; AID 1963320, 2024; shares compounds with FLuc inh-1; note: % is set by controls: 0 for no effect and ±100 for the full control effect; nearly all actives have a fitted effect of over 70% in size
# Starred values were filed as active, the others as inactive; i = inactive; u = inconclusive; x = no result shown; [ ] = another dose, or the depositor's remark. Unless noted, calls come from the whole dose curve; as a rule, active = well fitted curve in the direction sought with a large enough effect; inconclusive = small, poorly fitted or top-dose-only effect, or another doubt; inactive = no such curve, though single readings can be large; an effect the other way counts as inactive or inconclusive. Potency is the fitted concentration of half-maximal effect.
SMILES,NIH3T3 tox,FLuc inh-1,NPR1 antag,HEK cytotox,GPT2 inh,FLuc SDR -ATP,FLuc SDR ATP,FLuc inh-2
O=C1c2cnc(-c3ccccc3)nc2OCCN1CC1CC1,x,x,x,x,x,u,u,16µM*
CS(=O)(=O)c1ccc(CN2CCOC[C@H]2c2ncc(-c3ccc(Cl)cc3)[nH]2)cc1,u,i,-10%[70.6 µM],-30%[172 µM],i,x,x,x
COc1cccc(-c2cccc(COc3cnc4c(ccn4CC(=O)O)c3)c2)c1,x,x,x,x,x,7%[49.3 µM],5%[49.3 µM],u
COC1CCN(CC2CCCCCN2C(=O)CCCc2ccccc2)CC1 (centres undefined),u,i,-12%,u,-21%,x,x,x
Cc1cc(CNC(=O)CC2C=CS(=O)(=O)C2)c2[nH]c(-c3ccccc3)c(C)c2c1 (centres undefined),40µM*,6.3µM*,-21%,45µM*,-5%,21%,13%,u
COc1ccc(-c2cc(-c3cccnc3)c3cncn3c2)cn1,u,i,-9%[70.6 µM],u,-21%[88.5 µM],x,x,x
Cc1ccc(-c2cc3c(=O)n(CCNC(=O)C4CCCCC4)ccn3n2)c(C)c1,u,2µM*,u,u,-18%,u,u,2.5µM*
O=C(NCCC1CCCCC1)c1c[nH]c2ncccc12,u,5.6µM*,u,71µM*,-26%[88.5 µM],u,18%[49.3 µM],18µM*
O=C(c1ccccc1Cl)N1CCc2nc(C3CC3)nc(-c3ccc(O)cc3)c2CC1,-4%,i,4%,-24%,3%,x,x,x
N[C@@H]1CN(c2ncccn2)C[C@H]1CO,-6%,i,-1%,u,0%,x,x,x
Cc1ccc([S+](=O)([O-])NC2CCCN(Cc3cccc(-c4ccc(C)c(Cl)c4)c3)C2)cc1 (centres undefined),u,x,x,28µM*,i,x,x,x
O=C(O)c1cccc(-c2noc(-c3ccccc3Cl)n2)c1,x,x,x,x,x,2.8µM*,0.0062µM*,0.0035µM*
C=Cc1cccc(CN2CCCC3(CCNC3)C2)c1 (centres undefined),u,i,-6%,u,-3%,x,x,x
O=C(c1ccc2ncccc2c1)N1CC[C@@H]2CN(Cc3ccccc3)[C@@H]2C1,-13%,x,x,-2%,1%,x,x,x
Cc1ccc([S+](=O)([O-])N2CCN(Cc3ccccc3-c3cccnc3)CC2)cc1,u,x,x,u,-1%,x,x,x
O=C1c2cnc(-c3cccc(CO)c3)nc2OCCN1c1ccccc1,40µM*,3.2µM*,u,40µM*,-6%[88.5 µM],20µM*,u,11µM*
CC(=O)c1ccc(NC(=O)c2cc3n(n2)CC(c2ccc(Br)cc2)OC3)cc1 (centres undefined),-13%,i,u,u,i,x,x,x
COC(=O)c1cc(Br)cnc1N1CCC(NC2CCCCC2)C(O)C1 (centres undefined),x,x,x,x,i,x,x,x
COc1ccc(-c2ccccc2C(=O)N(C)CC#N)nn1,i,x,x,-2%[172 µM],x,x,x,x
CCOc1ccccc1NC(=O)N1CCC(c2nc(-c3cccn3C)no2)CC1,u,x,x,u,i,x,x,x
Cc1ccc(-n2cc(CN3CCC(CCO)CC3)c(-c3cccc(C)c3)n2)cc1,u,i,-13%,u,i,x,x,x
CC1=C[C@@H](CN2CCOCC2)[C@H](C(C)C)C[C@H]1Cc1nnc(-c2ccccc2F)o1,u,i,-20%[70.6 µM],89µM*,-6%[88.5 µM],x,x,x
O=C(C1CCCN1[S+](=O)([O-])c1cccc(C(F)(F)F)c1)N1CCC(c2nc3ccncc3[nH]2)C1 (centres undefined),i,x,x,-7%,3%,x,x,x
Cc1ccc2oc([C@H]3CCN(Cc4cccs4)C3)nc2c1,u,10µM*,-23%[70.6 µM],100µM*,0%[88.5 µM],18%[49.3 µM],16%[49.3 µM],u
Nc1nc(N2CCC3(CC2)NC(=O)CC3C(=O)O)c2[nH]cnc2n1 (centres undefined),-3%,i,2%,i,3%,13%,9%,4%
CN1c2cc(C(=O)Nc3ccccc3)ccc2C(=O)N2CCCCC21 (centres undefined),-19%,7.1µM*,-20%,u,i,17%,16%,u
CC(=O)Nc1ccc(C(=O)NC2CCN(CCn3nc4n(c3=O)CCCC4)C2)cc1 (centres undefined),i,x,x,i,x,x,x,x
O=C1NCc2ccccc2CC12CCN(Cc1cc(F)ccc1O)C2 (centres undefined),-7%,x,x,-19%,-14%,x,x,x
O=C(C1CCc2ncc(-c3ccsc3)n2C1)N1CCC(Cc2ccccc2)CC1 (centres undefined),-27%,i,4%,-22%,i,x,x,x
